Assay [1] addresses T1, Serine/threonine-protein kinase Nek9 (Homo sapiens) (UniProt Q8TD19).
T1 sequence (whole entry): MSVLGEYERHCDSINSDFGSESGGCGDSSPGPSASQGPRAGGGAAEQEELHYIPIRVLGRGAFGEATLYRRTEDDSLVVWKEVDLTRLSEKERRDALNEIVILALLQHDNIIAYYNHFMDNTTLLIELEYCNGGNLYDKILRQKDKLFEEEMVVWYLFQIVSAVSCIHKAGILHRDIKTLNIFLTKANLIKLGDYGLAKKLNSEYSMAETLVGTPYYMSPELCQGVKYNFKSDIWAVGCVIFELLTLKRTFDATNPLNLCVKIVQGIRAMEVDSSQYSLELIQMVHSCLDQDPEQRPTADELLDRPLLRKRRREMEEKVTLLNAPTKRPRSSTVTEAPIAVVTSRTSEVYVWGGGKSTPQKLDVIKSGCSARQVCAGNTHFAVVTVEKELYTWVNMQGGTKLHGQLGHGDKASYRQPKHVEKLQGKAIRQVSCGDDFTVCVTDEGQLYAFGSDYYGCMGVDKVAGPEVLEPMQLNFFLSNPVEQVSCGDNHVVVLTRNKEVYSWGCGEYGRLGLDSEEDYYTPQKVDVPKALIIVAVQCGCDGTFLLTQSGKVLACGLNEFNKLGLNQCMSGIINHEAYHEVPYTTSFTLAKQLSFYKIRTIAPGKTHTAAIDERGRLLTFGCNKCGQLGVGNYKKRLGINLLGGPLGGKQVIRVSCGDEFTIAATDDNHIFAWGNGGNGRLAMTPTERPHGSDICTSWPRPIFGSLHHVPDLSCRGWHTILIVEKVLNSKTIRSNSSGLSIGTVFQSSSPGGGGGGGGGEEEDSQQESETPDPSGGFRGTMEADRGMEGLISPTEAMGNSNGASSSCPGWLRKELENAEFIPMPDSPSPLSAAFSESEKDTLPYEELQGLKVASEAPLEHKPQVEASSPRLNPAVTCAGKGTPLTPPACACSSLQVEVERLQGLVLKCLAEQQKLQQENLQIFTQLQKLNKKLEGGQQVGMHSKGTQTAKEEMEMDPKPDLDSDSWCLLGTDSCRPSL
Particulars: at 1 µM.

Assay [2] concerns the target Serine/threonine-protein kinase PLK1 (Homo sapiens) (UniProt P53350). The note with it: at 0.1 µM.
Assay [3] shares this target. Particulars: at 1 µM.
The target of assay [4] is T2, Dual specificity protein kinase TTK (Homo sapiens) (UniProt P33981).
T2 sequence (whole entry): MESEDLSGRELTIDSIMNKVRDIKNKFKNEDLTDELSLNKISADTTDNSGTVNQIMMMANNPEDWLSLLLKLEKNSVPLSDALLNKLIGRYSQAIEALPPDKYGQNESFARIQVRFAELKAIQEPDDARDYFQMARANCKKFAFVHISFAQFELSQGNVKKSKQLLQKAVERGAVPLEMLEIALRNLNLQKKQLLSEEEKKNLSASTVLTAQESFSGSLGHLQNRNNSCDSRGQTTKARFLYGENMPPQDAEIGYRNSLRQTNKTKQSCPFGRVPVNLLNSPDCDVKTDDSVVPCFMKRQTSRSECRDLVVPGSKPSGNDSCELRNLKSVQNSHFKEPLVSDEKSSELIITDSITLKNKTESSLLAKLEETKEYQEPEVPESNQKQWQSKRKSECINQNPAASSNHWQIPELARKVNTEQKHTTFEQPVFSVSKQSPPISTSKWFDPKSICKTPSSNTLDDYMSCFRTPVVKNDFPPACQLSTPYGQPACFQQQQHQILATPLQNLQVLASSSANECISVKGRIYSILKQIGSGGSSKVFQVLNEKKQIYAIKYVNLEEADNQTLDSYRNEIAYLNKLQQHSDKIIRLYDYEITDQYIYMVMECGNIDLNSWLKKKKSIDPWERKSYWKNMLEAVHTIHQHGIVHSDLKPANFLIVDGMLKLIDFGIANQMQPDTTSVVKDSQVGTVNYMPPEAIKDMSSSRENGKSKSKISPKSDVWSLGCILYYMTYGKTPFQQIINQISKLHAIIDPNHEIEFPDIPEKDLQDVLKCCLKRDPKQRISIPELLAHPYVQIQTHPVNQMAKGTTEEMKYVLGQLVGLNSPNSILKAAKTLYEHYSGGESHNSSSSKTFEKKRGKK
The note with it: at 0.1 µM.

For assay [5], the system named is T3, Receptor-type tyrosine-protein kinase FLT3 (Homo sapiens), P36888 [D835Y].
T3 sequence (whole entry): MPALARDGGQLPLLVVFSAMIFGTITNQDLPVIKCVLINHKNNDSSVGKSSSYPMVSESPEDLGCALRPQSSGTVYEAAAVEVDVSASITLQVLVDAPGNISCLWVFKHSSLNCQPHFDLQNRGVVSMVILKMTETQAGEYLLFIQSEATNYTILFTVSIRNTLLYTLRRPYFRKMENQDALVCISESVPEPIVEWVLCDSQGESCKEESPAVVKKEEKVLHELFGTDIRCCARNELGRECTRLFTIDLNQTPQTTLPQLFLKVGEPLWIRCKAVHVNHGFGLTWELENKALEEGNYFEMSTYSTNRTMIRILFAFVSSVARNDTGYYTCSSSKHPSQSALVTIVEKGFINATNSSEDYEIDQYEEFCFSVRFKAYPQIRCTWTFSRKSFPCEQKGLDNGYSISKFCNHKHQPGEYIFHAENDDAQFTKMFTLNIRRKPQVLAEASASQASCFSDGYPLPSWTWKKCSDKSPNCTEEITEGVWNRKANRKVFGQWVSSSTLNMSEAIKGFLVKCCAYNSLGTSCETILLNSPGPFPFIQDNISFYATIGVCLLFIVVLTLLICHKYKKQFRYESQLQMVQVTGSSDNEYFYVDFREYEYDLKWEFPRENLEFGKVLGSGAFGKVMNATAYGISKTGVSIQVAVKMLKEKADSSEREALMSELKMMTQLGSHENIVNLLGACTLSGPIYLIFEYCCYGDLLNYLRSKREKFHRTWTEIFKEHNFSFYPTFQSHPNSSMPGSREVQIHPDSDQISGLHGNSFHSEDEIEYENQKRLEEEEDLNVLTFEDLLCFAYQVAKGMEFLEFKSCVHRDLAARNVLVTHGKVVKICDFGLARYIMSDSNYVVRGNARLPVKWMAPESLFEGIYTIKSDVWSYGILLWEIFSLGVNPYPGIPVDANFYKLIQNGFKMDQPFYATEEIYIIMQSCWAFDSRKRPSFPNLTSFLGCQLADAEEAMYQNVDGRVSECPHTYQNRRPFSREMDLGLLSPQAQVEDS
The note with it: at 1 µM.

For assay [6], the target named is Vascular endothelial growth factor receptor 3 (Homo sapiens) (UniProt P35916). Particulars: at 0.1 µM.
The target is the same in assay [7]. Particulars: at 1 µM.
The target in assay [8] is Macrophage colony-stimulating factor 1 receptor (Homo sapiens) (UniProt P07333). The note with it: at 0.1 µM.
Assay [9] has the same target. The note with it: at 1 µM.
The target in assay [10] is Tyrosine-protein kinase Fyn (Homo sapiens) (UniProt P06241). Particulars: at 0.1 µM.
For assay [11] the target is unchanged. Particulars: at 1 µM.
For assay [12], the target named is Tyrosine-protein kinase HCK (Homo sapiens) (UniProt P08631). The note with it: at 0.1 µM.
Assay [13] shares this target. Particulars: at 1 µM.
In assay [14] the target is Insulin-like growth factor 1 receptor (Homo sapiens) (UniProt P08069). Particulars: at 0.1 µM.
Assay [15] shares this target. Particulars: at 1 µM.
In assay [16] the target is Insulin receptor (Homo sapiens) (UniProt P06213). Particulars: at 0.1 µM.
The target is the same in assay [17]. The note with it: at 1 µM.
Assay [18] has as its target Insulin receptor-related protein (Homo sapiens) (UniProt P14616). The note with it: at 0.1 µM.
For assay [19] the target is unchanged. The note with it: at 1 µM.
Assay [20] deals with T4, Tyrosine-protein kinase ITK/TSK (Homo sapiens) (UniProt Q08881).
T4 sequence (whole entry): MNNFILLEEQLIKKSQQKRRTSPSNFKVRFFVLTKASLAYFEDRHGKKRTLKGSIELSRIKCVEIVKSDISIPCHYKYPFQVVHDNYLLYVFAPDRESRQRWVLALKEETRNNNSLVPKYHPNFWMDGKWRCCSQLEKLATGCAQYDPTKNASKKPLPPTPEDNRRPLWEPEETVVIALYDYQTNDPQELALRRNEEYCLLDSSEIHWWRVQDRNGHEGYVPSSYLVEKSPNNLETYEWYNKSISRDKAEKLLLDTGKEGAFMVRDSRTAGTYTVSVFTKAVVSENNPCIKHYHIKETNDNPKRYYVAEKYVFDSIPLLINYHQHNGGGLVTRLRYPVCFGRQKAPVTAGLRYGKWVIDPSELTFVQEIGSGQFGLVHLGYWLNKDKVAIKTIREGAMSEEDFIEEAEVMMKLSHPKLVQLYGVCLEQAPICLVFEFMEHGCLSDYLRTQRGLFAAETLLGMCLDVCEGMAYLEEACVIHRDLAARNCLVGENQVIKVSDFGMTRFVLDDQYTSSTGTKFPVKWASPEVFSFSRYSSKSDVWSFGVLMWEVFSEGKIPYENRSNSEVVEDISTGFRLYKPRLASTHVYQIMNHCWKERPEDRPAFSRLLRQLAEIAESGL
Particulars: at 0.1 µM.

Molecules are shown by their SMILES.

Macrophage colony-stimulating factor 1 receptor (Homo sapiens), sequence (P07333 whole entry): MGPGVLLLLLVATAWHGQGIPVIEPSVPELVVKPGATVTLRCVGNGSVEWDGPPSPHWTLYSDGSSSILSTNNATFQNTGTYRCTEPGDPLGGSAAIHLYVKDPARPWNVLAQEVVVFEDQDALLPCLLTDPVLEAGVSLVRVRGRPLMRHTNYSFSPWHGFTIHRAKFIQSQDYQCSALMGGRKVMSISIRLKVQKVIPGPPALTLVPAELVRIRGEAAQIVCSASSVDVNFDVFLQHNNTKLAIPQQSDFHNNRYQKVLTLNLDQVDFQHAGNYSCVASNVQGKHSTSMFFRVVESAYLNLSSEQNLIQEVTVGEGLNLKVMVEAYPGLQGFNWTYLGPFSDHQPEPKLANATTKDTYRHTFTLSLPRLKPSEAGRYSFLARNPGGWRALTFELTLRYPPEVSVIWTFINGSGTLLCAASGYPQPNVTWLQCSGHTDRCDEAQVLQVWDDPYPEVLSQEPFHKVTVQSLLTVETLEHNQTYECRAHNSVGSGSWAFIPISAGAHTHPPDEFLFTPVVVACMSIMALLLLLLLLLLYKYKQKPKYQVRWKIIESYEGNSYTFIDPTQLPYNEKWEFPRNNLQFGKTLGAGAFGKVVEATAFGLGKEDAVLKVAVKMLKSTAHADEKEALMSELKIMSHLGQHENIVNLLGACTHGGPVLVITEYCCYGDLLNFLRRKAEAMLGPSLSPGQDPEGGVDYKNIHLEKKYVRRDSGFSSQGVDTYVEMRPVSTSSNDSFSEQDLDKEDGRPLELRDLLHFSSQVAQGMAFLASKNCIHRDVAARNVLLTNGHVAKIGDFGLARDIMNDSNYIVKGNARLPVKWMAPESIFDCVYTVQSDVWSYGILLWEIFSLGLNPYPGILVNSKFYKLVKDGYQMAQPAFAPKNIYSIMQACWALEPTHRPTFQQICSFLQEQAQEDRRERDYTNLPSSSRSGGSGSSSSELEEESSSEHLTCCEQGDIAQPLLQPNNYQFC
Insulin receptor (Homo sapiens), sequence (P06213 28-758 limits assumed): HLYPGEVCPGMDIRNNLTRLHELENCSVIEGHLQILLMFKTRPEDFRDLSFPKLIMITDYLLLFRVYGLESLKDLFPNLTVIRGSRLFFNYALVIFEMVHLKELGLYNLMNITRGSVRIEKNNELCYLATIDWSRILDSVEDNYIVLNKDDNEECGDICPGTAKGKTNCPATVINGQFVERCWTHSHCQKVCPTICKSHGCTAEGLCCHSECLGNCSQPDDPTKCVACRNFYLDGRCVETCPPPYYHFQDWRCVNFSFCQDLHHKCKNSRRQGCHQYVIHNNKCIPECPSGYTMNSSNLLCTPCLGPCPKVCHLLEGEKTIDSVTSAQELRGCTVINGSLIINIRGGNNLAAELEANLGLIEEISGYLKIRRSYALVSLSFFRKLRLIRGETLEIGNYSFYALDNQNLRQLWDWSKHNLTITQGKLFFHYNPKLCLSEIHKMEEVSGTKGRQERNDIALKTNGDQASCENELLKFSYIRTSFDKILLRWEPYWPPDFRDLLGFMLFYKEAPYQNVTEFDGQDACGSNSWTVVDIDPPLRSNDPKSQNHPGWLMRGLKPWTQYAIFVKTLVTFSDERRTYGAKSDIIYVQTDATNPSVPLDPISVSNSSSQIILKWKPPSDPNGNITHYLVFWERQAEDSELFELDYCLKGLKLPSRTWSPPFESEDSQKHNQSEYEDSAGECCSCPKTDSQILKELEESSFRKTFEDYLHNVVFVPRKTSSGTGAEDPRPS
Insulin receptor (Homo sapiens), sequence (P06213 763-1382 limits assumed): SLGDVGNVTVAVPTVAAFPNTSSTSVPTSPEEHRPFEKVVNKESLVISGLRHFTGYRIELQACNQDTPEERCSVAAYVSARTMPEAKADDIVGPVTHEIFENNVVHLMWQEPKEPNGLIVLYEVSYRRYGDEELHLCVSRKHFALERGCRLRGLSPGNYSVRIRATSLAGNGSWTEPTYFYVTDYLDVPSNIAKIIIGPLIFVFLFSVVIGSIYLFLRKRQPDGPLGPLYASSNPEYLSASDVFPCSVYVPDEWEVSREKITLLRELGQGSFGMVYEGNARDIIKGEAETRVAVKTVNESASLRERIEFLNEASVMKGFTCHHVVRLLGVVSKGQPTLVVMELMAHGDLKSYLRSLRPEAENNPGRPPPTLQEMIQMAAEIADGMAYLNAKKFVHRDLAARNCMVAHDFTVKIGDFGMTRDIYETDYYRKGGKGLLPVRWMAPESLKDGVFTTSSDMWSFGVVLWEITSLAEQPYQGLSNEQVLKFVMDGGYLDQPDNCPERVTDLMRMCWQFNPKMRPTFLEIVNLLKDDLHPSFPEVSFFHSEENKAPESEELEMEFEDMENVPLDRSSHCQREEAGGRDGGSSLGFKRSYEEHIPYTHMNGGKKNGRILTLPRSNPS
Vascular endothelial growth factor receptor 3 (Homo sapiens), sequence (P35916 whole entry): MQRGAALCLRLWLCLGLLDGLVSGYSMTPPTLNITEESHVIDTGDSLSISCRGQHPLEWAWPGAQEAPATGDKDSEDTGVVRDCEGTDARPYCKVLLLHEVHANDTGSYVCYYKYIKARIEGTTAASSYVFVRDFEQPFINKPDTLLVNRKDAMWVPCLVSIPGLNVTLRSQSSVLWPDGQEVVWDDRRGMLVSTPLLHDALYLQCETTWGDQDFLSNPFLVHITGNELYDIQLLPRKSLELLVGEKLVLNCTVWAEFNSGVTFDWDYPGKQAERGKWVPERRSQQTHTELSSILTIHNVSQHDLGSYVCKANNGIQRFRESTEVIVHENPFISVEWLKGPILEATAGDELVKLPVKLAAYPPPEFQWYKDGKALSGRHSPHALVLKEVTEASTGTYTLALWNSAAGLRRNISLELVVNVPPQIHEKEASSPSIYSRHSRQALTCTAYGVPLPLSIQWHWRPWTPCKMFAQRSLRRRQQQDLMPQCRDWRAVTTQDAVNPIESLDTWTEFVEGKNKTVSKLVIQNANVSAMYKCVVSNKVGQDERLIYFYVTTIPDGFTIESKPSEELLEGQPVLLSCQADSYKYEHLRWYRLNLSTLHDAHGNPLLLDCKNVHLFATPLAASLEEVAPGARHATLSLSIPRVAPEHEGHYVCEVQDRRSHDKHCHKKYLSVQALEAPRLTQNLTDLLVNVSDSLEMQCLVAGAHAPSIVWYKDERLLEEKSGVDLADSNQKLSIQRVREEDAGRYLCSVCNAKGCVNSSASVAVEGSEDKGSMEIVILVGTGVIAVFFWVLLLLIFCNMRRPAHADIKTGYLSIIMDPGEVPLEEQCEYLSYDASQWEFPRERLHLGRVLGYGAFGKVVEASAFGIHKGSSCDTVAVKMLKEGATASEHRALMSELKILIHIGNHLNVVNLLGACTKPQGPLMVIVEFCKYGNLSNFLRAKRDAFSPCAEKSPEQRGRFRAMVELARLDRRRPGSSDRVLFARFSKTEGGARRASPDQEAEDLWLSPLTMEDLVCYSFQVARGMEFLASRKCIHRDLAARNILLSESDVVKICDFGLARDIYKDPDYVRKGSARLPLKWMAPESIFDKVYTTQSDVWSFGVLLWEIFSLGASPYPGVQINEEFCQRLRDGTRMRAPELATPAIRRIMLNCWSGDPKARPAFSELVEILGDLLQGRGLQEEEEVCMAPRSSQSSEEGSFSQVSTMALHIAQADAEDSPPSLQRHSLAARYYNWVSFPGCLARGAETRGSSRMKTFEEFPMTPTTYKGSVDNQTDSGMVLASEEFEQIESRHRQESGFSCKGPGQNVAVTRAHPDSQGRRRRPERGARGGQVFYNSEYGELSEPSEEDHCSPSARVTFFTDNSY
Serine/threonine-protein kinase PLK1 (Homo sapiens), sequence (P53350 whole entry): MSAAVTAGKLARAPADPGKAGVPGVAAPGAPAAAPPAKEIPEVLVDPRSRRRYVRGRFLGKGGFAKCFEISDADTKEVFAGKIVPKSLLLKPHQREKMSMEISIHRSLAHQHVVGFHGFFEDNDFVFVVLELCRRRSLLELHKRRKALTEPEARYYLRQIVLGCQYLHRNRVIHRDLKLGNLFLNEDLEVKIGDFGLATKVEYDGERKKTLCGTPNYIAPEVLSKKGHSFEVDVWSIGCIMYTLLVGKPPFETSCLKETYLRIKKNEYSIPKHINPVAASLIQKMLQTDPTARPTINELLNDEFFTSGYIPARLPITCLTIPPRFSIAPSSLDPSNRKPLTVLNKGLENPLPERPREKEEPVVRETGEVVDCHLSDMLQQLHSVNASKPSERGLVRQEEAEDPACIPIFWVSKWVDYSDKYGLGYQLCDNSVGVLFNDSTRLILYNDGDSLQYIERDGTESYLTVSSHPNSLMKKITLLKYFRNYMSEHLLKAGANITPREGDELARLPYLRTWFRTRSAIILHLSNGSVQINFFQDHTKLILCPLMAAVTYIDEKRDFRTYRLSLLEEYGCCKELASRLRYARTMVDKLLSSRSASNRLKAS
Tyrosine-protein kinase Fyn (Homo sapiens), sequence (P06241 2-537 limits assumed): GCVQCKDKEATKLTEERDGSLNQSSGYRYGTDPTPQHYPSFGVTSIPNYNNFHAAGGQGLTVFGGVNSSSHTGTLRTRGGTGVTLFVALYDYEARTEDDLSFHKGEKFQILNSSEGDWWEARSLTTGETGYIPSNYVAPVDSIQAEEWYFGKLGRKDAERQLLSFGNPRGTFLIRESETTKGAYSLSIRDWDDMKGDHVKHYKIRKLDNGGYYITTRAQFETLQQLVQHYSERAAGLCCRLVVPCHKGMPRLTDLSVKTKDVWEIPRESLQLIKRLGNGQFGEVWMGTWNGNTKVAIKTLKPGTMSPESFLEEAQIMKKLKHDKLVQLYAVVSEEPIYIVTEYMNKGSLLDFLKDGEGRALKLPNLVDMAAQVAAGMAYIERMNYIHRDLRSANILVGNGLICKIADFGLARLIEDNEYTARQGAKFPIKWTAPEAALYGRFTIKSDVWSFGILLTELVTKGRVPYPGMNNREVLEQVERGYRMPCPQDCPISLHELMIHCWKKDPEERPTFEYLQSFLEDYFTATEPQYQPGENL

Regarding `CCn1c(-c2nonc2N)nc2c(C#CC(C)(C)O)ncc(OCC3CCNCC3)c21`, the inhibition – broadly, the drop in the measured response relative to a control, in per cent – in assay [1] was 8.54%; in assay [2], 4.55%; in [3] it was 3.24%; in assay [4] it was 9.22%; in [5], 0.35%; in [6], -2.47%. The inhibition in [7] was 34.8%; in assay [8], 1.63%; in assay [9], 1.19%; in [10] it was -4.47%; in assay [11] it was 2.15%; in assay [12], 2.07%. Also, the inhibition in assay [13] is 5.41%; in [14], -3.92%; in [15], -4.46%; in assay [16], 2.75%; in [17], 1.72%; in assay [18], 2.1%. In addition, the inhibition in assay [19] is 2.17%; in assay [20], -2.28%.
Turning to `Fc1ccc(-c2ncn(C3CCNCC3)c2-c2ccnc(Oc3ccccc3)n2)cc1`, the inhibition in assay [1] was 5.18%; in [2], 3.38%; in [3], 3.09%; in assay [4], 6.21%; in assay [5], -0.44%; in [6] it was -7.44%. The inhibition was -0.76% in assay [8]; 3.02% in [9]; -2.88% in assay [10]; -3.36% in assay [11]; 2.11% in [12]; 1.98% in assay [13]. Further, the inhibition in [15] was -4.15%; in [16], 2.42%; in assay [17], 3.05%; in assay [18], 0.57%; in [19], 0.22%; in assay [20], -3.91%.
`COc1cc2c(cc1Nc1nc(Nc3ccsc3C(N)=O)c3cc[nH]c3n1)N(C(=O)CN(C)C)CCC2`: the inhibition was -3.87% in assay [1]; 86.3% in assay [2]; 97.1% in [3]; 9.22% in [4]; 5.44% in assay [5]; 55% in assay [8]. In addition, the inhibition in [9] was determined as 82.8%; in assay [10], 2.02%; in assay [11] it was 6.09%; in assay [12], 14%; in assay [13], 16.6%; in assay [14] it was 99.3%. Besides, the inhibition is 101% in assay [15]; 102% in assay [16]; 99.9% in assay [17]; 95.7% in assay [18]; 97.3% in [19]; -1.24% in assay [20].
Take `CCn1c(-c2nonc2N)nc2c(C#CC(C)(C)O)ncc(OC[C@@H]3CCCN3)c21`: the inhibition in assay [1] is 0.02%; in assay [2], -0.2%; in [3], -3.86%; in assay [4] it was 4.43%; in [5], -3.96%; in assay [6], 4.88%. Besides, the inhibition is 33.9% in assay [7]; -2.54% in assay [8]; 1.4% in assay [9]; 0.24% in assay [10]; 1.07% in assay [11]; -1.1% in assay [12]. Besides, the inhibition in assay [13] is 1%; in [14] it was -4.88%; in assay [15] it was 0.19%; in assay [16], 0.85%; in assay [17], -1.35%; in assay [18], -1.3%. Further, the inhibition in assay [19] was -0.44%; in assay [20] it was -1.58%.

For the origin of these results see ChEMBL document CHEMBL1961873, “Compounds: GSK PKIS; Assays: Nanosyn kinase panel” (2012).
